Data on 14 compounds can be found in PubChem BioAssay (NCI).

Some test systems named below: SK-MEL-2 melanoma; EKVX NSCLC; SN12C renal; UO-31 renal; TK-10 renal; ACHN renal; CAKI-1 renal; CCRF-CEM leukemia; MOLT-4 leukemia; A498 renal.
Test in all cases: NCI-60 one-dose screen, 48 h (100 = growth as untreated, 0 = no growth, -100 = all killed)
Holding throughout (details): 10 µM unless noted

Compounds without any hit were thinned out: in the full panel of roughly 83,000, 20% have a hit.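 Assay: single dose, 48 h. Readout: percent growth (0 = no net growth; negative = cell death). Active: <10.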 Unmarked numbers belong to inactive results. Calls of active or inactive are those of the source.

As for `Cl.Fc1c[c-]c(-c2ccccn2)c(F)c1.[Pt].c1ccc([PH+](CC[PH+](c2ccccc2)c2ccccc2)c2ccccc2)cc1`, the growth in the test on SK-MEL-2 melanoma is -76.8% (active); in the test on EKVX NSCLC, -99.2% (active); with SN12C renal it was -75.8% (active); with UO-31 renal it was -92.4% (active); in the test with TK-10 renal it was -83.7% (active); in the test on ACHN renal it was -97.9% (active). The growth in the test on CAKI-1 renal is -83.5% (active); in the test with CCRF-CEM leukemia it was -43% (active); with MOLT-4 leukemia, -26.8% (active).

In the case of `CCCCCCCC/C=C\CCCCCCCCOc1cccc(CC(=O)NCC[N+](C)(C)C)c1`, the growth was 106% in the test on SK-MEL-2 melanoma; 92.6% in the test with EKVX NSCLC; 69.7% in the test with SN12C renal; 92.6% in the test with UO-31 renal; 68.6% in the test on TK-10 renal; 93.4% in the test on ACHN renal. Further, the growth in the test on CAKI-1 renal is 71.2%; with CCRF-CEM leukemia, 78%; in the test on MOLT-4 leukemia, 92.9%.

For `CCCCC(O)Cn1ncc(C(=O)OCC)c1NC(=O)NCc1ccccc1C(F)(F)F` (centres undefined), the growth was 104% with SK-MEL-2 melanoma; 101% in the test on EKVX NSCLC; 99.7% in the test with SN12C renal; 82.6% in the test on UO-31 renal; 96.3% in the test with TK-10 renal; 97.4% with ACHN renal. Besides, the growth in the test on CAKI-1 renal was 84.2%; in the test on CCRF-CEM leukemia, 104%; in the test with MOLT-4 leukemia, 93.9%.

On to `C=C[C@H]1C[C@@H]2C[C@@H]3[C@H]4C/C=C\C(=O)NCCCC5NC(=O)C(=C(O)/C=C/[C@@H]4CC(=O)[C@H]3[C@@H]2[C@H]1C)C5=O` (some centres undefined), for which the growth in the test with SK-MEL-2 melanoma was -54% (active); in the test on EKVX NSCLC it was 61.6%; in the test on SN12C renal, -60.7% (active); with UO-31 renal it was -87.4% (active); with TK-10 renal, -94.5% (active); with ACHN renal, -93.3% (active). For the same compound, the figures for the growth in the test on CAKI-1 renal, in the test on A498 renal and in the test with MOLT-4 leukemia were 29%, -93.5% (active) and -68.9% (active), respectively.

In the case of `COc1ncnc2c1ncn2C/C(Br)=C(\Br)CCl`, the growth in the test with SK-MEL-2 melanoma is 51.6%; in the test with EKVX NSCLC, 114%; in the test on SN12C renal it was 10.8%; with UO-31 renal it was -56.8% (active); in the test with TK-10 renal it was 51.3%; with ACHN renal, 14.9%. For the same compound, the growth in the test with CAKI-1 renal was 96.2%; in the test on A498 renal, 94.8%; in the test with CCRF-CEM leukemia, -38.7% (active); in the test with MOLT-4 leukemia, 18.9%.

As to `O=C1CCC(N2C(=O)c3cccc(NCCOCCOCCNC(=O)c4cc5c(o4)C(=O)c4ccccc4C5=O)c3C2=O)C(=O)N1` (centres undefined), the growth in the test on SK-MEL-2 melanoma was -27.8% (active); in the test with EKVX NSCLC it was 55.9%; with SN12C renal, -90.6% (active); in the test on UO-31 renal it was 51%; in the test on TK-10 renal, 36.1%; with ACHN renal, 41.9%. Further, the values for the growth in the test with CAKI-1 renal, in the test on CCRF-CEM leukemia and with MOLT-4 leukemia were 22%, 14.5% and 6.06% (active), respectively.

With `COc1ccc(/C=N/OCC(O)CNCc2ccccc2)cc1OC1CCCC1` (centres undefined), the growth was 115% in the test with SK-MEL-2 melanoma; 93.1% with EKVX NSCLC; 99.9% in the test with SN12C renal; 69.2% with UO-31 renal; 103% with TK-10 renal; 99.6% with ACHN renal. For the same compound, the growth is 84% in the test with CAKI-1 renal, 113% in the test on CCRF-CEM leukemia and 101% in the test on MOLT-4 leukemia.

As for `COc1ccc(/C=C2\SC(=O)N(CN3CCN(c4cc5c(cc4F)c(=O)c(C(=O)O)cn5C4CC4)CC3)C2=O)cc1`, the growth was 101% with SK-MEL-2 melanoma; 97.4% in the test with EKVX NSCLC; 108% in the test on SN12C renal; 80.2% with UO-31 renal; 104% in the test with TK-10 renal; 111% in the test on ACHN renal. Besides, the growth in the test on CAKI-1 renal was 94.1%; with CCRF-CEM leukemia it was 111%; in the test on MOLT-4 leukemia, 116%.

Turning to `CC1SC(c2cccc(Oc3ccccc3)c2)N(CCc2cccs2)C1=O` (centres undefined), the growth in the test on SK-MEL-2 melanoma was -75.7% (active); with EKVX NSCLC, -24.1% (active); in the test with SN12C renal it was -86.3% (active); in the test on UO-31 renal it was -17.7% (active); in the test with TK-10 renal, -16.2% (active); with ACHN renal, -12.8% (active). For the same compound, the growth in the test on CAKI-1 renal was -37.4% (active); with A498 renal, -56.6% (active); in the test with MOLT-4 leukemia, -2.19% (active).

`CN1CCN(C)c2cncc(Br)c2C1=O`: the growth was 118% with SK-MEL-2 melanoma; -82.7% (active) in the test on EKVX NSCLC; 101% with SN12C renal; 79.5% in the test with UO-31 renal; 126% in the test on TK-10 renal; 108% in the test on ACHN renal. Further, the values for the growth in the test on CAKI-1 renal, with A498 renal and in the test with MOLT-4 leukemia were -89.3% (active), 85% and 98.5%, respectively.

As to `O=C(CCc1nnc2sc(/C=C\c3ccccc3)nn12)c1nc2ccccc2[nH]1`, the growth in the test with SK-MEL-2 melanoma is 98.1%; in the test on EKVX NSCLC, 88.6%; in the test with SN12C renal, 91.9%; with UO-31 renal, 70.4%; in the test with TK-10 renal it was 113%; in the test with ACHN renal, 99.5%. The results for the growth in the test with CAKI-1 renal, in the test with A498 renal and in the test on MOLT-4 leukemia were 93.4%, 65.2% and 62.8%, respectively.

`O=c1oc2ccccc2cc1-c1csc(N=Nc2c(O)[nH]c3ccc(Cl)cc23)n1`: the growth in the test on SK-MEL-2 melanoma is 107%; in the test on EKVX NSCLC, 103%; in the test with SN12C renal, 100%; in the test on UO-31 renal, 98.2%; in the test with TK-10 renal it was 106%; in the test with ACHN renal, 101%. For the same compound, the growth in the test on CAKI-1 renal is 94.9%; in the test with CCRF-CEM leukemia, 94.2%; in the test with MOLT-4 leukemia it was 105%.

In the case of `COc1cc(C(=O)N(C(C)C)C2CCCCC2)cc(OC)c1OC`, the growth is 98.5% in the test with SK-MEL-2 melanoma; 144% in the test with EKVX NSCLC; 96.3% with SN12C renal; 89% with UO-31 renal; 94% in the test on TK-10 renal; 103% in the test with ACHN renal. For the same compound, the growth in the test on CAKI-1 renal was 86.6%; with A498 renal it was 102%; in the test with CCRF-CEM leukemia it was 94.8%; in the test on MOLT-4 leukemia, 97.1%.

Consider `COc1cc(-c2ccc3cc(OC)c(OC)c(OC)c3c2)cc(OC)c1OC`, for which the growth is 61% in the test on SK-MEL-2 melanoma; 65.7% in the test on EKVX NSCLC; 92.9% with SN12C renal; 35.5% in the test on UO-31 renal; 85.7% in the test with TK-10 renal; 79.8% with ACHN renal. Moreover, the growth in the test on CAKI-1 renal was 42.5%; with A498 renal it was 77.3%; in the test with CCRF-CEM leukemia, 55.2%; in the test with MOLT-4 leukemia it was 83.9%.
